Records with an inconclusive call do not appear. Values without a mark were called inactive. Calls of active or inactive are those of the source. Calls follow the shape of the dose curve; as a rule, active = well fitted inhibition curve with a large enough effect; inconclusive = small, poorly fitted or top-dose-only effect; inactive = flat fitted curve, though single readings scatter.
Potency is read from the fitted curve at half-maximal effect.

Tested on in one test: not listed separately
Kind of test: qHTS profiling for inhibitors of Plasmodium falciparum proliferation (AID 504749). Also: nearly all actives have a fitted effect of over 60% in size.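 As to activity, negative = inhibition: 0% = DMSO vehicle and full inhibition = artemisinin control.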 As to conditions: P. falciparum in erythrocytes, SYBR Green DNA, 72 h; at 12.8 µM (top of the series); parasite line A. The procedure, abridged:
(§1)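 P. falciparum-infected erythrocytes (0.3% parasitemia, 2.5% hematocrit final) were exposed to compounds for 72 h at 37 C in 5% CO2, then lysed with SYBR Green buffer overnight at room temperature; parasite DNA fluorescence was normalized to artemisinin and DMSO controls.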
(In qHTS, concentration-response curves come from the screen itself.)
In the case of `O=C(OC[C@@H](O)CO)c1ccccc1Nc1ccnc2cc(Cl)ccc12`, the activity, negative = inhibition is -14.6%.

Consider `CO[C@]1(NC(=O)[C@H](C(=O)O)c2ccc(O)cc2)C(=O)N2C(C(=O)O)=C(CSc3nnnn3C)CO[C@H]21`, for which the activity, negative = inhibition was 8.42%.

In the case of `COc1ccc2c(c1)N(C[C@@H](C)CN(C)C)c1ccccc1S2`, the activity, negative = inhibition is 2.81%.

Regarding `CCC(=O)[C@@]1(C)[C@H](C)C[C@@H]2[C@@H]3CCC4=CC(=O)C=C[C@@]4(C)[C@H]3[C@H](O)C[C@]21C`, the activity, negative = inhibition is -6.51%.

With `CCC(C)(C)C(=O)O[C@@H]1C[C@H](C)C=C2C=C[C@H](C)[C@@H](CC[C@H]3C[C@@H](O)CC(=O)O3)[C@H]21`, the activity, negative = inhibition is -15.1%.

`CC=C(/C(=C/C)c1ccc(O)cc1)c1ccc(O)cc1`: the activity, negative = inhibition is -1.05%.

With `CC1(C)S[C@@H]2[C@H](NC(=O)[C@@H](N)c3ccccc3)C(=O)N2[C@H]1C(=O)O[C@H]1OC(=O)c2ccccc21`, the activity, negative = inhibition is 9.34%.

Staying with this test, now noted: P. falciparum in erythrocytes, SYBR Green DNA, 72 h; at 12.8 µM (top of the series); parasite line B.
For `CCO[C@H]1O[C@@H]([C@H](COCc2ccccc2)OCc2ccccc2)[C@@H](OCc2ccccc2)[C@H]1O`, the activity, negative = inhibition was -27.6%.

Take `O=C(OC[C@@H](O)CO)c1ccccc1Nc1ccnc2cc(Cl)ccc12`: the activity, negative = inhibition was -22.4%.

For `CO[C@]1(NC(=O)[C@H](C(=O)O)c2ccc(O)cc2)C(=O)N2C(C(=O)O)=C(CSc3nnnn3C)CO[C@H]21`, the activity, negative = inhibition is 2.41%.

In the case of `COc1ccc2c(c1)N(C[C@@H](C)CN(C)C)c1ccccc1S2`, the activity, negative = inhibition is -1.87%.

For the molecule `CCC(=O)[C@@]1(C)[C@H](C)C[C@@H]2[C@@H]3CCC4=CC(=O)C=C[C@@]4(C)[C@H]3[C@H](O)C[C@]21C`, the activity, negative = inhibition is 3.51%.

Turning to `CCN(CC)[C@@H](C)CN1c2ccccc2Sc2ccccc21`, the activity, negative = inhibition is -12.9%.

In the case of `CC=C(/C(=C/C)c1ccc(O)cc1)c1ccc(O)cc1`, the activity, negative = inhibition is -9.06%.

As to `CC1(C)S[C@@H]2[C@H](NC(=O)[C@@H](N)c3ccccc3)C(=O)N2[C@H]1C(=O)O[C@H]1OC(=O)c2ccccc21`, the activity, negative = inhibition was 6.7%.

A further test relates to 3D7. The description is as above. As to conditions: P. falciparum in erythrocytes, SYBR Green DNA, 72 h; series mostly up to 12.8 µM. The procedure, abridged: as §1
Turning to `CCO[C@H]1O[C@@H]([C@H](COCc2ccccc2)OCc2ccccc2)[C@@H](OCc2ccccc2)[C@H]1O`, the Potency result is “inactive”.

For `COc1cc(N[C@@H](C)CCCN)c2ncccc2c1`, the Potency was 1.78 µM (active).

With `C=Cc1c(C)c2cc3nc(cc4[nH]c(cc5nc(cc1[nH]2)C(C)=C5CCC(=O)O)c(CCC(=O)OC)c4C)[C@@]1(C)C3=CC=C(C(=O)OC)[C@H]1C(=O)OC` (tested in a mixture with another compound), the Potency was 3.55 µM (active).

In the case of `O=C(OC[C@@H](O)CO)c1ccccc1Nc1ccnc2cc(Cl)ccc12`, the Potency entry was “inactive”.

With `CO[C@]1(NC(=O)[C@H](C(=O)O)c2ccc(O)cc2)C(=O)N2C(C(=O)O)=C(CSc3nnnn3C)CO[C@H]21`, the Potency entry was “inactive”.

In the case of `COc1ccc2c(c1)N(C[C@@H](C)CN(C)C)c1ccccc1S2`, the Potency result was “inactive”.

As for `CCC(C)(C)C(=O)O[C@@H]1C[C@H](C)C=C2C=C[C@H](C)[C@@H](CC[C@H]3C[C@@H](O)CC(=O)O3)[C@H]21`, the Potency result was “inactive”.

As to `CC=C(/C(=C/C)c1ccc(O)cc1)c1ccc(O)cc1`, the Potency entry is “inactive”.

Turning to `CC1(C)S[C@@H]2[C@H](NC(=O)[C@@H](N)c3ccccc3)C(=O)N2[C@H]1C(=O)O[C@H]1OC(=O)c2ccccc21`, the Potency entry is “inactive”.

Values taken from PubChem BioAssay (NCATS).
